# Calb biofilm kill: kills Candida albicans biofilms. actives 0.14% (n = 85,000). C. albicans biofilm + clotrimazole, Alamar Blue. inhibition, % at 6 µM;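 active = inhibition above 20%; inactive = inhibition below 20%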;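 note: preformed 24 hr biofilms exposed to compound for 48 hr; 0% = biofilm without compound and 100% = blank killed by clotrimazole plus chlorhexidine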
# ERb coact inh: ER-beta (human) coactivator binding inhibition; Q92731; TR-FRET ER-beta LBD / SRC1-Cy5 peptide binding; receptor agonist-loaded with 1 µM estradiol; inhibition, % at 25.6 µM; actives 1.3% (n = 86,000); AID 633;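 active = compounds whose percent inhibition of the receptor-coactivator binding signal exceeds about 50% in the single-dose screen, limit read from the data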;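 note: 0% = receptor plus peptide wells without compound and 100% = peptide-only wells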
# HePTP inh: blocks human HePTP tyrosine phosphatase; inhibition, % at 20 µM; P35236; actives 0.64% (n = 110,000); AID 521; recombinant HePTP phosphatase activity, OD absorbance; in the data active = inhibition above about 50%;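 note: plate controls were vehicle for no effect and reference inhibitor for full effect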
# ERa SRC1 pot: enhances coactivator binding to human estrogen receptor alpha. P03372. TR-FRET ERalpha-LBD/SRC-Cy5 coactivator binding, 2 h; 100 = basal binding, no effect. coactivator binding (% of control), % at 25.6 µM. actives 1.3% (n = 86,000). AID 639; in the data active = activity above about 200%;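 note: binding measured in presence of low estradiol as agonist stimulus; 0% = peptide alone without receptor and 100% = receptor with peptide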
# ERa SRC1 inh: blocks coactivator binding to human estrogen receptor alpha; P03372; TR-FRET ER-alpha LBD / SRC-1 peptide, estradiol-bound; inhibition, % at 25.6 µM; actives 1.7% (n = 86,000); AID 629; in the data active = inhibition above about 50%;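 note: 0% = receptor plus peptide control and 100% = peptide only without receptor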
# Smad3 inh: blocks human Smad3 binding to FoxH1 peptide. TR-FRET Smad3/Dy647-FoxH1 peptide binding, europium anti-His. AID 630. P84022. inhibition, % at 25 µM. actives 0.29% (n = 88,000);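 active = compounds that reduce the energy-transfer binding signal between the protein and its labelled peptide by more than half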;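 note: 0% = Smad3 plus labelled peptide maximal FRET and 100% = peptide-only background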
# Target sequence (P84022 whole entry, looked up): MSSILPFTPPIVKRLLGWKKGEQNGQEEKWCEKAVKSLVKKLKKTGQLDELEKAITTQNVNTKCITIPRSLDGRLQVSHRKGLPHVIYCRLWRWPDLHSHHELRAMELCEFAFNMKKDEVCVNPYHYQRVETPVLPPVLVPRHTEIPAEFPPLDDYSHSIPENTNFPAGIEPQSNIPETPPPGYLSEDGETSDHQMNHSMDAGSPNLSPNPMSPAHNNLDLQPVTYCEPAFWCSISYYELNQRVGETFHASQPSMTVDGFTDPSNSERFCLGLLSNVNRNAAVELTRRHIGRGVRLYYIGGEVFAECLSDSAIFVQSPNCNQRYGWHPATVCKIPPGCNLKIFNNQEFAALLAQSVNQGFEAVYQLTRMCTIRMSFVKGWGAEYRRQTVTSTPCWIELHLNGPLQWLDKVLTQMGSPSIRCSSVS
# * marks the source's active call; other numbers are inactive results; . = no result shown; [ ] = remark or other dose. Only some compounds are listed: those with a hit (about 2.9% of all), similar ones and a draw of the others.
SMILES,Calb biofilm kill,ERb coact inh,HePTP inh,ERa SRC1 pot,ERa SRC1 inh,Smad3 inh
CCOC(=O)C1=C(C)NC(=O)NC1c1ccsc1 (stereo not drawn),-3.3,-4.7,103.9*,94.2,1.6,-3.7
Cc1ccc2cc(C#N)c(N3CCCN(S(=O)(=O)c4ccc(F)cc4)CC3)nc2c1,-6.8,51.3*[fluorescence artefact?],.,349.1*[fluorescence artefact?],44.1,11.8
CCc1c(C#N)c(N)nc(SCC(=O)OCc2ccccc2)c1C#N,1.9,27.5,6.4,206.8*[fluorescence artefact?],26.0,27.0
CC1=C(C(=O)OC(C)C)C(c2ccc(F)cc2)NC(=O)N1 (stereo not drawn),-0.7,-0.7,5.0,109.3,2.1,-9.0
CCOc1ccc2c(c1)NC(C)(C)c1ssc(=Nc3ccccc3O)c1-2,.,.,2.9,.,.,.
Cc1ccc(NC2CC(C)N(C(=O)c3ccc(F)cc3)c3ccc(C)cc32)cc1 (stereo not drawn),.,.,9.0,.,.,.
CC(C)(C)CC(C)(C)c1cc(O)c(O)c(CN2CCCCC2)c1,.,.,.,.,.,92.5*
CC(C)NC(=O)C(=O)Nc1ccc2c(c1)OCCO2,.,.,-4.8,.,.,.
CCOc1ccc(C(=O)N2CCN=C2SC)cc1OCC,-0.2,-5.4,7.2,100.3,0.1,17.8
N#CCSc1nc(N)c(C#N)cc1C#N,.,.,5.6,.,.,.
COc1ccc(N2CCN(C(=O)c3ccc4nc(N5CCCCC5)sc4c3)CC2)cc1,15.7,-1.3,-3.0,72.1,5.9,0.7
COc1cc(-c2nnc(SCC(=O)c3cc(C)n(CC4CCCO4)c3C)o2)cc(OC)c1OC (stereo not drawn),-0.8,2.7,12.7,97.3,-1.9,-5.1
Cc1ccc(NC2c3ncccc3C(=O)N2c2ccccc2C)cc1C (stereo not drawn),1.2,20.8,10.8,542.8*[fluorescence artefact?],-45.3,11.3
COc1ccc(CCC(=O)C2(O)CCCCC2)cc1,.,.,-5.7,.,.,.
Cc1n[nH]c(C)c1Sc1ccccc1N=Cc1c2ccccc2cc2ccccc12,.,.,-6.8,.,.,.
CCSc1nnc(Cc2cc(=O)[nH]c(=O)[nH]2)n1-c1cc(C)ccc1C,7.3,70.1*,10.8,131.1,2.4,4.1
O=C1N/C(=N/N=C\c2ccc(-c3ccc(Cl)cc3)o2)SC1Cc1ccccc1 (stereo not drawn),.,.,-13.3,.,.,.
CCCC(=O)NC(c1ccc(OC)cc1)c1ccc(OCC)cc1 (stereo not drawn),.,.,4.9,.,.,.
Cc1[nH]n(-c2ccc(Cl)c(C(=O)O)c2)c(=O)c1/C=C1\C=c2ccccc2=NC1=O,.,.,-3.8,.,.,.
CC(C)(C)C1(C)OC(O)(C(F)(F)C(F)F)CC1=O (stereo not drawn),.,.,103.9*,.,.,.
COC(=O)c1ccc(Cn2nnc3c(sc4nc(N5CCOCC5)c5c(c43)CCCC5)c2=O)o1,1.9,-1.8,2.7,106.4,-4.7,-3.4
O=C(O)CCCN1C(=O)/C(=C\c2ccc(-c3ccc(Br)cc3)o2)SC1=S,.,.,94.3*,.,.,.
COc1ccccc1/C=C1\SC(=O)N(CCC(=O)Nc2ccc(S(=O)(=O)Nc3nccs3)cc2)C1=O,.,.,-14.8,.,.,.
COc1cccc2cc(-c3nc(-c4ccc(Cl)c(Cl)c4)cs3)c(=O)oc12,.,.,-20.6,.,.,.
CCN(C(=O)CN1CCCc2ccccc21)c1c(N)n(Cc2ccccc2)c(=O)[nH]c1=O,6.7,80.3*[fluorescence artefact?],2.6,105.0,-10.3,-14.0
SMILES,Calb biofilm kill,ERb coact inh,HePTP inh,ERa SRC1 pot,ERa SRC1 inh,Smad3 inh
Cc1nn(-c2ccc(F)cc2)c2sc(C(=O)OCC(=O)N3CCC(C)CC3)cc12,5.4,6.6,3.4,102.7,-8.4,5.2
CCCCOc1ccc(C(=O)O/N=C2\CCOc3cc(OC)ccc32)cc1,.,.,1.0,.,.,.
COc1ccccc1NC(=O)c1ccccc1NC(=O)c1cc(Cl)ccc1NC(=O)c1ccco1,8.5,40.7,.,64.0,74.5*,1.5
CCNC(=O)C(=O)Nc1ccccc1C,.,.,1.5,.,.,.
Cc1ccc(OCC(=O)NNC(=O)c2cc(Cl)ccc2O)c(C)c1,.,.,2.4,.,.,.
O=C(CN(c1ccc(F)cc1)S(=O)(=O)c1ccccc1)NCc1ccc(Cl)cc1,.,.,8.2,.,.,.
COc1cc(NC(=O)CCNC(=O)Cn2cnc3ccccc3c2=O)cc(OC)c1OC,1.2,9.4,.,82.4,83.1*[fluorescence artefact?],0.8
Cc1ccccc1C(=O)Nc1ccc(Br)cn1,4.5,-1.8,7.4,204.1*,-4.5,-5.5
CCOC(=O)N1CCC(NC(=O)c2cccn3c(=O)c4cc(Br)ccc4nc23)CC1,1.3,42.0,10.2,288.3*[fluorescence artefact?],60.0*[fluorescence artefact?],0.3
Cc1ccc(NC(=O)CN(C)S(=O)(=O)c2cccc3cccnc23)cc1,23.4*,-6.7,7.3,110.2,-4.9,5.4
O=S(=O)(Nc1ccc(-c2nc3cccnc3s2)cc1)c1ccc(Cl)s1,11.9,10.7,.,86.5,77.2*[fluorescence artefact?],-3.2
COc1ccccc1OCCC(=O)OCC(=O)Nc1ncc(Cl)cc1Cl,7.8,39.6,7.2,48.5,53.7*[fluorescence artefact?],20.7
COc1ccc(C2=Nn3c(nnc3-c3cccnc3)SC2)cc1,11.2,58.3*[fluorescence artefact?],2.8,99.1,-9.8,6.9
C/C=C/COC(=O)C1=C(C)NC(=O)NC1c1ccccc1F (stereo not drawn),.,.,5.6,.,.,.
COc1ccc(-c2cc3c(ccc4ccccc43)oc2=O)cc1,.,.,-9.5,.,.,.
NNc1ccc(/C=C/c2ccc(NN)cc2S(=O)(=O)O)c(S(=O)(=O)O)c1,.,.,94.3*,.,.,.
O=c1c2cc(N3CCOCC3)ccc2[nH]c(=S)n1Cc1ccco1,9.2,51.1*,7.5,98.9,47.2,4.9
CCOc1ccccc1C(=O)N1CCN=C1SC,10.8,86.9*,1.6,90.0,-2.0,1.2
c1ccc(OCCOCCN2CCOCC2)cc1,62.5*,-5.3,.,97.3,-8.7,3.9
Cc1ccccc1NC(=O)CSc1nc(N)c(C#N)c(-c2cccs2)c1C#N,5.3,50.6*[fluorescence artefact?],-5.3,319.3*[fluorescence artefact?],29.4,28.6
C=CCc1cccc(/C=N/c2ncccc2O)c1O,-0.4,57.8*[fluorescence artefact?],-2.7,62.8,21.5,15.9
O=C1Nc2ccc(S(=O)(=O)NCc3ccco3)c3cccc1c23,10.4,58.1*[fluorescence artefact?],5.4,48.3,44.2,2.4
Cc1nc(NNC(=O)c2ccc([N+](=O)[O-])cc2)cc(-c2ccccc2)n1,1.4,5.8,.,203.5*[fluorescence artefact?],10.5,6.8
Cc1sc(NC(=O)CC(c2ccccc2)c2ccccc2)c(C(N)=O)c1C,.,.,4.8,.,.,.
CS(=O)(=O)N1CCN(c2ccccc2NC(=O)Cc2ccc(Cl)cc2)CC1,9.5,1.0,-4.7,947.9*[fluorescence artefact?],-4.8,-7.2
O=C(N/N=C(/C=C/c1ccccc1[N+](=O)[O-])c1ccccc1)c1ccc(O)cc1,.,.,1.9,.,.,.
Cc1cc(S(=O)(=O)N(Cc2ccccc2)Cc2ccc(N(C)C)cc2)ccc1-n1cnnn1,3.8,13.6,18.7,210.7*,14.0,-0.9
CCOC(=O)C1=C(O)/C(=C/c2ccccc2)SC1=Nc1ccc(OC)cc1,.,.,7.2,.,.,.
CCOC(=O)c1c(NC(=O)c2ccc(F)cc2)sc(C(=O)Nc2ccc3c(c2)OCO3)c1C,.,.,-1.5,.,.,.
